Consider five molecules from ChEMBL document CHEMBL1961873, “Compounds: GSK PKIS; Assays: Nanosyn kinase panel” (2012).

Each structure is given as a SMILES string.

In assay [1] the target is Serine/threonine-protein kinase pim-2 (Homo sapiens) (UniProt Q9P1W9). As to conditions: at 1 µM.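 Further: each value is a mean of the inhibition measurements against the kinase.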
Assay [2] has as its target Serine/threonine-protein kinase pim-3 (Homo sapiens) (UniProt Q86V86). As to conditions: at 0.1 µM.
Assay [3] shares this target. As to conditions: at 1 µM.
Assay [4] concerns the target T1, MAP kinase-activated protein kinase 5 (Homo sapiens) (UniProt Q8IW41).
T1 sequence (whole entry): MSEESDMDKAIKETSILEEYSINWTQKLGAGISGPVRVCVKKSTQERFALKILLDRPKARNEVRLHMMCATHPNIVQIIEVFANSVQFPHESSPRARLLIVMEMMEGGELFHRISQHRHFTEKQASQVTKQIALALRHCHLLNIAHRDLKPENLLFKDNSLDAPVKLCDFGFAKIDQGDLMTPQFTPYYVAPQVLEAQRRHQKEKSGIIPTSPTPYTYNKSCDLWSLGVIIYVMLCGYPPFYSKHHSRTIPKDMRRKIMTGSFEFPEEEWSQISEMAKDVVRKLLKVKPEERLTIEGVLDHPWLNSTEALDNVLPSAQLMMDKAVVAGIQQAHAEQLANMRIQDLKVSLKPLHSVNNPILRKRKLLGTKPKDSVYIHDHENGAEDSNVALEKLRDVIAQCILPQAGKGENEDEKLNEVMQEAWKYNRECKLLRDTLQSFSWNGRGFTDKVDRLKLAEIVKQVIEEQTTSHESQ
As to conditions: at 0.1 µM.

Assay [5] deals with T1, MAP kinase-activated protein kinase 5 (Homo sapiens). As to conditions: at 1 µM.
Assay [6] deals with Serine/threonine-protein kinase SIK1 (Homo sapiens) (UniProt P57059). As to conditions: at 0.1 µM.
For assay [7] the target is unchanged. As to conditions: at 1 µM.
Assay [8] concerns the target Serine/threonine-protein kinase SIK2 (Homo sapiens) (UniProt Q9H0K1). As to conditions: at 0.1 µM.
Assay [9] shares this target. As to conditions: at 1 µM.
In assay [10] the target is T2, Serine/threonine-protein kinase TBK1 (Homo sapiens) (UniProt Q9UHD2).
T2 sequence (whole entry): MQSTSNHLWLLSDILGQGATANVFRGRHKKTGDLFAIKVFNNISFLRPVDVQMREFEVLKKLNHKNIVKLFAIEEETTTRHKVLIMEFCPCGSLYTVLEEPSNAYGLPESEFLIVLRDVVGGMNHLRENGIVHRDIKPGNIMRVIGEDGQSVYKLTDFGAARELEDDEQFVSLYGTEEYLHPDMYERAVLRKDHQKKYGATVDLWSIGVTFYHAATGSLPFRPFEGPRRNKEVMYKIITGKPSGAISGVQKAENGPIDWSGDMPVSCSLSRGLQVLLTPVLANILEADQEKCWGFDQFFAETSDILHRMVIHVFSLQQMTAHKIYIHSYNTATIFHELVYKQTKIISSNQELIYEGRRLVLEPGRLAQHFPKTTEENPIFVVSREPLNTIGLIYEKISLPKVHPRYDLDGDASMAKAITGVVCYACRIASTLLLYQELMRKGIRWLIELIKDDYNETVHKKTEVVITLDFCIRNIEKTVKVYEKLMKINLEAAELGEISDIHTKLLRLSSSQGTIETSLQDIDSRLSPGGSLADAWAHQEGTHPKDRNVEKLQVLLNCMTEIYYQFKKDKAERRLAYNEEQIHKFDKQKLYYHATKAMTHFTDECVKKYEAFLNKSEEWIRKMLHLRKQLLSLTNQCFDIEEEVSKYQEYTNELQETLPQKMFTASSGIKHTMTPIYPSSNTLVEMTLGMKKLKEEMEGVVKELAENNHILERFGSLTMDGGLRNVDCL
As to conditions: at 0.1 µM.

The target of assay [11] is T2, Serine/threonine-protein kinase TBK1 (Homo sapiens). As to conditions: at 1 µM.
Assay [12] deals with T3, Testis-specific serine/threonine-protein kinase 1 (Homo sapiens) (UniProt Q9BXA7).
T3 sequence (whole entry): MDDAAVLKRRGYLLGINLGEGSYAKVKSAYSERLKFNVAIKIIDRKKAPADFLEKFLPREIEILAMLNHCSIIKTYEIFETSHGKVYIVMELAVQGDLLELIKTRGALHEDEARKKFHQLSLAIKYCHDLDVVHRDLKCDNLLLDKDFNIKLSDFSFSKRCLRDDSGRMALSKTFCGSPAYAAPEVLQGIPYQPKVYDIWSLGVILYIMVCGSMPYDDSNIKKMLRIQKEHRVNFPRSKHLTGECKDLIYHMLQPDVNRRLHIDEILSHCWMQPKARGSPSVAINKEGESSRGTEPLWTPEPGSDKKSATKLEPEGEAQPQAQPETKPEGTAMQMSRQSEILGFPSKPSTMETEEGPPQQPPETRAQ
As to conditions: at 0.1 µM.

The target of assay [13] is T3, Testis-specific serine/threonine-protein kinase 1 (Homo sapiens). As to conditions: at 1 µM.
In assay [14] the target is T4, Testis-specific serine/threonine-protein kinase 2 (Homo sapiens) (UniProt Q96PF2).
T4 sequence (whole entry): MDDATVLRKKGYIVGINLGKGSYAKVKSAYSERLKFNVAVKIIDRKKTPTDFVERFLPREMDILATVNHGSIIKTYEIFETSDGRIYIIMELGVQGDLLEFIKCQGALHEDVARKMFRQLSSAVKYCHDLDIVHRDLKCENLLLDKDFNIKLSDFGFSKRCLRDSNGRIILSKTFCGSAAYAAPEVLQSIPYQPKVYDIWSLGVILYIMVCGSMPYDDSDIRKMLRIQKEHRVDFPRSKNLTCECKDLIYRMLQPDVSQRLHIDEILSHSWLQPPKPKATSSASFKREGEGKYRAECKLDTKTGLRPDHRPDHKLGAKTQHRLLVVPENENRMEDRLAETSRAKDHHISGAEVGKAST
As to conditions: at 0.1 µM.

For assay [15], the target named is T4, Testis-specific serine/threonine-protein kinase 2 (Homo sapiens). As to conditions: at 1 µM.
Assay [16] has as its target Casein kinase I isoform alpha (Homo sapiens) (UniProt P48729). As to conditions: at 0.1 µM.
Assay [17] shares this target. As to conditions: at 1 µM.
For assay [18], the target named is Casein kinase I isoform gamma-1 (Homo sapiens) (UniProt Q9HCP0). As to conditions: at 0.1 µM.
Assay [19] shares this target. As to conditions: at 1 µM.
For assay [20], the target named is Casein kinase I isoform gamma-2 (Homo sapiens) (UniProt P78368). As to conditions: at 0.1 µM.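 Further: values are mean inhibition figures reported as part of the GSK PKIS dataset.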
Chain of Casein kinase I isoform gamma-2 (Homo sapiens) (P78368 whole entry, looked up, canonical isoform): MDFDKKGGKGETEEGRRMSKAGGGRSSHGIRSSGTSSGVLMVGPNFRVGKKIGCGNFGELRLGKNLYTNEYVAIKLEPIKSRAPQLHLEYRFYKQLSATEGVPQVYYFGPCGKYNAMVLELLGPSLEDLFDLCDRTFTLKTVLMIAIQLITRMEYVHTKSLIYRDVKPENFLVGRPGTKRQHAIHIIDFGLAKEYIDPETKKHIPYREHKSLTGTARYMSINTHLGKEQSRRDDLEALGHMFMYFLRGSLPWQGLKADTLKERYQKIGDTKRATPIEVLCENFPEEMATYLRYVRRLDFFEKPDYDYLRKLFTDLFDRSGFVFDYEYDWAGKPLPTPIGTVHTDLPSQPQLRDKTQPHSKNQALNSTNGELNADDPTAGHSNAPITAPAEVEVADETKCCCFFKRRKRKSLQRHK

Chain of Casein kinase I isoform alpha (Homo sapiens) (P48729 2-337 limits assumed): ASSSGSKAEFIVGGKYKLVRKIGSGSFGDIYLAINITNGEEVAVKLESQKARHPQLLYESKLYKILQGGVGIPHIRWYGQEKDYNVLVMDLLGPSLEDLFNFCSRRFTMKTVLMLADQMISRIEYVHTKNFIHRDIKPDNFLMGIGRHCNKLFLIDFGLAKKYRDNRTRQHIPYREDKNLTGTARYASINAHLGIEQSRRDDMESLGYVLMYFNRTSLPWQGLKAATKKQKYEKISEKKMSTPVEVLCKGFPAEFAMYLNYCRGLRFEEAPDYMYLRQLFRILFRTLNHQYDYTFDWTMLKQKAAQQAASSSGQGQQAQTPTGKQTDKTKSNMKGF
Chain of Casein kinase I isoform gamma-1 (Homo sapiens) (Q9HCP0 whole entry, looked up, canonical isoform): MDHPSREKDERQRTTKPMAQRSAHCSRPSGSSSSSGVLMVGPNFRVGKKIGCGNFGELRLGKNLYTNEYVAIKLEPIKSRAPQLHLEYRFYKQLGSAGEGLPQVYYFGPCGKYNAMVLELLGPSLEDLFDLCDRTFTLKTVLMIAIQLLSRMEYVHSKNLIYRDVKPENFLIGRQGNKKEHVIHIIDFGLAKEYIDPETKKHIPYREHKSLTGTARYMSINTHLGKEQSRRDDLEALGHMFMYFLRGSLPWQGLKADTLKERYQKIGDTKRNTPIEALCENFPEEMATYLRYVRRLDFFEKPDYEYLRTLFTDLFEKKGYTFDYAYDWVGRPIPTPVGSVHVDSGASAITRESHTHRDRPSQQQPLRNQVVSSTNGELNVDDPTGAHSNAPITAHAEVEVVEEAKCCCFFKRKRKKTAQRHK
Chain of Serine/threonine-protein kinase pim-2 (Homo sapiens) (Q9P1W9 whole entry, looked up): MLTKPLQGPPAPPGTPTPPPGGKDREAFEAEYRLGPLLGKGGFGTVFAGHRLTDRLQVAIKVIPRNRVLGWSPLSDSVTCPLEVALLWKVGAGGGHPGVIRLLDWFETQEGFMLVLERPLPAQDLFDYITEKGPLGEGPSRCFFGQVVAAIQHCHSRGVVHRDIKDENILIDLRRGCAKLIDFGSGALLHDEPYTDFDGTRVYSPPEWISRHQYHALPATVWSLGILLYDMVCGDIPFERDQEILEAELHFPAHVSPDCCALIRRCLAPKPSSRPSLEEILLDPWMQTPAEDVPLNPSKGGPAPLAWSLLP
Chain of Serine/threonine-protein kinase SIK2 (Homo sapiens) (Q9H0K1 whole entry, looked up): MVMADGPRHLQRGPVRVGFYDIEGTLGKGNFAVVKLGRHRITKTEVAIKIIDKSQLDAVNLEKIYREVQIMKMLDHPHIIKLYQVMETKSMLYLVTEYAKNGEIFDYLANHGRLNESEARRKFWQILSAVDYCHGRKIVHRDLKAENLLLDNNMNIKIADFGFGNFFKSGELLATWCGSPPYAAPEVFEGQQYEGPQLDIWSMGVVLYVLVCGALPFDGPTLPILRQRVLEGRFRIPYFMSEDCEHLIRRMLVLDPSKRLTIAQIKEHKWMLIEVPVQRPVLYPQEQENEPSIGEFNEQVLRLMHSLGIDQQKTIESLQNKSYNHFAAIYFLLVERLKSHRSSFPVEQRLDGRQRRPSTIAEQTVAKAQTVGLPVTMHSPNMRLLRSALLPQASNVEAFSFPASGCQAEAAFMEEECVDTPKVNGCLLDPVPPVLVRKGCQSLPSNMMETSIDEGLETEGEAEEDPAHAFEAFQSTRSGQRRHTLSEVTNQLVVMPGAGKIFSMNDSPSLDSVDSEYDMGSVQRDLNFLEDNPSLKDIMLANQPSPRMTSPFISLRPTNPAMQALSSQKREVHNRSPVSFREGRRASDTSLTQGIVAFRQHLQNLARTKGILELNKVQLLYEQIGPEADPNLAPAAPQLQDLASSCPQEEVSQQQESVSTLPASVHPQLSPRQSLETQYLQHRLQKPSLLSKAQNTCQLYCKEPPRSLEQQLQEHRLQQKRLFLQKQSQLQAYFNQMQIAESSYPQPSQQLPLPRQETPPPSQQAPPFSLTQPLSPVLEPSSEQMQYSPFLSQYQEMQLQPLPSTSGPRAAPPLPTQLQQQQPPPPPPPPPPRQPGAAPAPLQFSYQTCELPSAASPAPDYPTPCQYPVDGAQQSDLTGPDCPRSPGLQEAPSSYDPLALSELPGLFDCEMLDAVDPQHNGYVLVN
Chain of Serine/threonine-protein kinase SIK1 (Homo sapiens) (P57059 whole entry): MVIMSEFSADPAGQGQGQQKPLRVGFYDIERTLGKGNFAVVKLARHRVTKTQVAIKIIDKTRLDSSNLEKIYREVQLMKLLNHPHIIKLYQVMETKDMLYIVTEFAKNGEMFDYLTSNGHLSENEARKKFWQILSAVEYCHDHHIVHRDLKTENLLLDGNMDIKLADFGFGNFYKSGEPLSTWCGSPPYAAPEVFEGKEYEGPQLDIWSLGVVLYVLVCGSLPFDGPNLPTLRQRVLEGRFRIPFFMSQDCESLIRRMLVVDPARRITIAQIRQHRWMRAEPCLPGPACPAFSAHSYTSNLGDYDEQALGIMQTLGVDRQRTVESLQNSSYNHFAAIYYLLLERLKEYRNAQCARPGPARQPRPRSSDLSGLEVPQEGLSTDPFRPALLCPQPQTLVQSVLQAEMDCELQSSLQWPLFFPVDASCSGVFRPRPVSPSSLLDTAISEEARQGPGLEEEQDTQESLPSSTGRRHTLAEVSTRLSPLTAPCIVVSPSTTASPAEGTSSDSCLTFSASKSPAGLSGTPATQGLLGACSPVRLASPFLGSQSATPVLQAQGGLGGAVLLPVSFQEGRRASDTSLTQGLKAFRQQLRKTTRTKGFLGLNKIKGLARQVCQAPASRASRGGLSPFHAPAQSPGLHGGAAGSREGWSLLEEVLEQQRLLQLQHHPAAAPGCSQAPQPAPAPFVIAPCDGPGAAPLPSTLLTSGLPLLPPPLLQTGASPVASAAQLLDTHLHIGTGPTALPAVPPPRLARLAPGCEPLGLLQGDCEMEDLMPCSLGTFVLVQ

In general, inhibition refers to the drop in the measured response relative to a control, in per cent. Turning to `Cc1ccc2c(c1)/C(=N/Nc1ccc(S(N)(=O)=O)cc1)C(=O)N2`, the inhibition was 1.85% in assay [1]; -0.58% in assay [2]; -0.92% in assay [3]; 0.02% in assay [4]; -2.03% in assay [5]; 1.14% in [6]. Further, the inhibition in [7] is 1.4%; in [8] it was -5.87%; in [9], 10.4%; in [10] it was -2.1%; in assay [11], 6.6%; in assay [12], -0.94%. Moreover, the inhibition was 0.43% in assay [13]; -0.24% in assay [14]; -1.16% in assay [15]; 0.07% in assay [16]; -0.4% in [17]; 0.78% in assay [18]. For the same molecule, the inhibition in assay [19] is 1.26%; in assay [20] it was 0.31%.
For the molecule `Cc1ccc(C(=O)NC2CC2)cc1-c1ccc2[nH]ncc2c1`, the inhibition in [1] is 0.98%; in assay [2], 1.05%; in [3] it was 4.89%; in assay [4], -1.55%; in assay [5], -1.4%; in assay [6], -8.63%. The inhibition in assay [7] is -5.39%; in assay [8] it was -3.95%; in assay [9], -7.9%; in assay [10], -3.58%; in assay [11] it was -1.07%; in [12], -1.33%. Further, the inhibition in [13] was -2.04%; in [14] it was -2.24%; in assay [15], -1.65%; in assay [16], -6.12%; in assay [17], -2.96%; in assay [18] it was -3.43%. Moreover, the inhibition in [19] is -2.76%; in assay [20], -2.87%.
For the molecule `COC(=O)c1ccc2c(c1)C(=Cc1cc(Br)c(O)c(Br)c1)C(=O)N2`, the inhibition in assay [1] amounted to 53.2%; in assay [2], 18.4%; in assay [3], 64.3%; in [4], 0.85%; in assay [5], 2.43%; in assay [6] it was 8.54%. In addition, the inhibition came to 14.4% in assay [7]; 3.66% in assay [8]; 9.93% in assay [9]; 1.23% in assay [10]; 6.58% in assay [11]; 3.53% in assay [12]. The inhibition in assay [13] was 5.53%; in assay [14], -0.06%; in assay [15] it was 1.17%; in [16], 1.76%; in assay [17], 6.74%; in assay [18], 3.99%. The inhibition in assay [19] was 6.68%; in assay [20], 4.6%.
Turning to `CCS(=O)(=O)c1ccc(OC)c(Nc2nccc(N(C)c3ccc4c(C)n[nH]c4c3)n2)c1`, the inhibition was 0.56% in assay [1]; -0.02% in [2]; 0.25% in assay [3]; 1.5% in assay [4]; 1.32% in assay [5]; 3.91% in assay [6]. Further, the inhibition was 23.5% in assay [7]; -0.54% in [8]; 7.47% in [9]; 2.62% in assay [10]; 4.2% in [11]; 4.59% in assay [12]. The inhibition in assay [13] stood at 5.05%; in assay [14] it was 1.98%; in assay [15] it was 1.88%; in assay [16] it was 2.29%; in [17], 1.04%; in [18], 4.4%. For the same molecule, the results for the inhibition in assay [19] and in assay [20] were 4.99% and 3.88%, respectively.
Turning to `CN(C)C(=O)O[C@@H]1CN[C@@H](C#Cc2cc3ncnc(Nc4ccc(OCc5cccc(F)c5)c(Cl)c4)c3s2)C1`, the inhibition in [1] was 0.58%; in assay [2], -0.21%; in assay [3], -1.29%; in assay [4] it was -0.43%; in [5] it was -2.16%; in assay [6], 0.03%. Also, the inhibition was 3.96% in assay [7]; -0.41% in assay [8]; 10.1% in [9]; 4.03% in assay [10]; 2.9% in assay [11]; -0.67% in [12]. Further, the inhibition is -0.36% in assay [13]; -0.92% in assay [14]; -1.41% in assay [15]; 9.15% in [16]; 6.58% in [17]; 2% in assay [18]. Moreover, the inhibition in assay [19] came to 6.01%; in assay [20], 1.45%.
